Measured values from PubChem BioAssay (NCI).
This is part of a sample that, as a whole, favours compounds with a hit. Of some 83,000 tested, about 20% had one in any assay.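 Compound tested at a single concentration for 48 hours in 96-well plates; a percent growth value below 10 was scored as active.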 The source made the active and inactive calls.

Legend:
Experiment in all cases: NCI-60 one-dose screen, 48 h (100 = growth as untreated, 0 = no growth, -100 = all killed)
Conditions in all cases: 10 µM unless noted
SR leukemia = tested on: SR leukemia
RPMI-8226 leukemia = tested on: RPMI-8226 leukemia
OVCAR-8 ovarian = tested on: OVCAR-8 ovarian
OVCAR-5 ovarian = tested on: OVCAR-5 ovarian
OVCAR-4 ovarian = tested on: OVCAR-4 ovarian
SK-OV-3 ovarian = tested on: SK-OV-3 ovarian
IGROV1 ovarian = tested on: IGROV1 ovarian
OVCAR-3 ovarian = tested on: OVCAR-3 ovarian
HS 578T breast = tested on: HS 578T breast
NCI/ADR-RES ovarian = tested on: NCI/ADR-RES ovarian
T-47D breast = tested on: T-47D breast
BT-549 breast = tested on: BT-549 breast
MDA-MB-435 melanoma = tested on: MDA-MB-435 melanoma
SW-620 colon = tested on: SW-620 colon
MCF7 breast = tested on: MCF7 breast
HCT-116 colon = tested on: HCT-116 colon
HCC-2998 colon = tested on: HCC-2998 colon
KM12 colon = tested on: KM12 colon

Measured: growth

Cc1cc(=O)n(C(=S)Nc2ccc(Cl)cc2)c2cc(O)ccc12
inactive: SR leukemia 108% | RPMI-8226 leukemia 113% | OVCAR-8 ovarian 101% | OVCAR-5 ovarian 101% | OVCAR-4 ovarian 92.5% | SK-OV-3 ovarian 79.1% | IGROV1 ovarian 102% | OVCAR-3 ovarian 100% | HS 578T breast 109% | NCI/ADR-RES ovarian 103% | T-47D breast 85.4% | BT-549 breast 119% | MDA-MB-435 melanoma 105% | SW-620 colon 110% | MCF7 breast 98.7% | HCT-116 colon 96% | HCC-2998 colon 100% | KM12 colon 102%

c1ccc(Cn2cc3c(c2-c2ccccc2)CCc2cnoc2-3)cc1
inactive: SR leukemia 37.3% | RPMI-8226 leukemia 46.7% | OVCAR-8 ovarian 84.5% | OVCAR-5 ovarian 96% | OVCAR-4 ovarian 86.2% | SK-OV-3 ovarian 88% | IGROV1 ovarian 76.6% | OVCAR-3 ovarian 56.7% | HS 578T breast 71.5% | NCI/ADR-RES ovarian 40.6% | T-47D breast 67% | BT-549 breast 64.1% | MDA-MB-435 melanoma 13.5% | SW-620 colon 24.1% | MCF7 breast 51.3% | HCT-116 colon 44.5% | HCC-2998 colon 58.5% | KM12 colon 27.7%

Nc1c(Br)cc2c(c1Br)Cc1cc([N+](=O)[O-])ccc1-2
inactive: SR leukemia 64.3% | RPMI-8226 leukemia 91.3% | OVCAR-8 ovarian 95.4% | OVCAR-5 ovarian 112% | OVCAR-4 ovarian 85.4% | SK-OV-3 ovarian 92.2% | IGROV1 ovarian 135% | OVCAR-3 ovarian 111% | HS 578T breast 104% | NCI/ADR-RES ovarian 104% | T-47D breast 58.3% | BT-549 breast 110% | MDA-MB-435 melanoma 108% | SW-620 colon 103% | MCF7 breast 33.8% | HCT-116 colon 95.3% | HCC-2998 colon 104% | KM12 colon 99.1%

C=C(C)[C@@H]1CC[C@]2(C(=O)N3CCN(C)CC3)CC[C@]3(C)[C@H](CC[C@@H]4[C@@](C)(CCC(=O)O)[C@H](C(=C)C)CC[C@]43C)[C@@H]12
inactive: SR leukemia 56.9% | RPMI-8226 leukemia 58.6% | OVCAR-8 ovarian 88.9% | OVCAR-5 ovarian 111% | OVCAR-4 ovarian 97% | SK-OV-3 ovarian 89.6% | IGROV1 ovarian 104% | OVCAR-3 ovarian 88.8% | HS 578T breast 86.7% | NCI/ADR-RES ovarian 92.4% | T-47D breast 85.7% | BT-549 breast 96.8% | MDA-MB-435 melanoma 93.6% | SW-620 colon 99.7% | MCF7 breast 82.8% | HCT-116 colon 68.2% | HCC-2998 colon 93.8% | KM12 colon 68.7%

O=C(c1c[nH]c2ccccc12)c1n[nH]c(=S)n1-c1ccc([N+](=O)[O-])cc1
inactive: SR leukemia 92% | RPMI-8226 leukemia 68.4% | OVCAR-8 ovarian 97.1% | OVCAR-5 ovarian 101% | OVCAR-4 ovarian 85% | SK-OV-3 ovarian 95.4% | IGROV1 ovarian 73.1% | OVCAR-3 ovarian 95.3% | HS 578T breast 92.8% | NCI/ADR-RES ovarian 106% | T-47D breast 40.4% | BT-549 breast 117% | MDA-MB-435 melanoma 104% | SW-620 colon 100% | MCF7 breast 63.3% | HCT-116 colon 90.3% | HCC-2998 colon 58.5% | KM12 colon 67.4%

Cc1ncc(C(=O)Nc2ccc(CN3CCN(C)CC3)c(C(F)(F)F)c2)cc1C#Cc1cnc(N)c2ccc(C#N)cc12
active: SR leukemia 4.87% | RPMI-8226 leukemia 7.42% | OVCAR-8 ovarian 3.22% | OVCAR-5 ovarian -24.7% | OVCAR-4 ovarian -7.66% | SK-OV-3 ovarian -14.6% | IGROV1 ovarian -43.9% | HS 578T breast -8.89% | MDA-MB-435 melanoma -28.4% | SW-620 colon 6.41% | HCT-116 colon -19.9% | KM12 colon 3.87%
inactive: OVCAR-3 ovarian 25% | NCI/ADR-RES ovarian 39% | T-47D breast 19% | BT-549 breast 43.5% | MCF7 breast 11.5% | HCC-2998 colon 34.1%

O=c1c2ccccc2n(C[C@H]2CO2)c2ccccc12
active: SR leukemia 8.95% | RPMI-8226 leukemia 1.45% | OVCAR-8 ovarian 4.1% | OVCAR-5 ovarian -12.7% | OVCAR-4 ovarian 7.68% | SK-OV-3 ovarian -13.5% | IGROV1 ovarian -52.3% | OVCAR-3 ovarian -19.7% | HS 578T breast 6.14% | NCI/ADR-RES ovarian -14.3% | BT-549 breast -4.38% | MDA-MB-435 melanoma -61.5% | SW-620 colon 0.352% | MCF7 breast -4.75% | HCT-116 colon 2.21% | HCC-2998 colon -70% | KM12 colon -16.4%
inactive: T-47D breast 12.6%

Clc1ccc(-c2cc(-c3ccccc3)nc(N3CCN(CCCNc4ccnc5cc(Cl)ccc45)CC3)n2)cc1
inactive: OVCAR-5 ovarian 33.5% | SK-OV-3 ovarian 106% | NCI/ADR-RES ovarian 36% | BT-549 breast 100%
active: SR leukemia 5.44% | RPMI-8226 leukemia 4.72% | OVCAR-8 ovarian -47.5% | OVCAR-4 ovarian 9.85% | IGROV1 ovarian -62.4% | OVCAR-3 ovarian -47.9% | HS 578T breast -17.9% | T-47D breast -56.1% | MDA-MB-435 melanoma -61.8% | SW-620 colon -42.3% | MCF7 breast -18.5% | HCT-116 colon -79.6% | HCC-2998 colon -73.4% | KM12 colon 3.69%

CC1(C)N=C(N)N=C(N)N1c1ccc(S(=O)(=O)Nc2nccs2)cc1
inactive: SR leukemia 104% | RPMI-8226 leukemia 108% | OVCAR-8 ovarian 104% | OVCAR-5 ovarian 91.9% | OVCAR-4 ovarian 104% | SK-OV-3 ovarian 102% | IGROV1 ovarian 100% | OVCAR-3 ovarian 107% | HS 578T breast 103% | NCI/ADR-RES ovarian 106% | T-47D breast 95.6% | BT-549 breast 94.1% | MDA-MB-435 melanoma 102% | SW-620 colon 98.2% | MCF7 breast 103% | HCT-116 colon 100% | HCC-2998 colon 113% | KM12 colon 101%

COc1cc(/C=N/NC(=O)c2ccc(-n3cc(-c4ccccc4)nn3)cc2)cc(OC)c1OC
inactive: SR leukemia 55.4% | RPMI-8226 leukemia 24% | OVCAR-8 ovarian 49% | OVCAR-5 ovarian 105% | OVCAR-4 ovarian 45.8% | SK-OV-3 ovarian 73.7% | IGROV1 ovarian 57% | OVCAR-3 ovarian 93% | HS 578T breast 53.1% | NCI/ADR-RES ovarian 80.8% | T-47D breast 59.8% | BT-549 breast 53.8% | MDA-MB-435 melanoma 33.1% | SW-620 colon 64.8% | MCF7 breast 14.1% | HCT-116 colon 89.5% | HCC-2998 colon 84.3% | KM12 colon 53.1%

Cc1ccc(C2CC(c3cccc(Nc4ccncc4)c3)=Nc3c(N)nc(N)nc3N2)cc1 (stereo unspecified)
inactive: RPMI-8226 leukemia 44.9% | OVCAR-8 ovarian 38% | OVCAR-5 ovarian 95.5% | OVCAR-4 ovarian 81.2% | SK-OV-3 ovarian 97.9% | IGROV1 ovarian 42.4% | OVCAR-3 ovarian 82.1% | HS 578T breast 80% | NCI/ADR-RES ovarian 101% | T-47D breast 89% | BT-549 breast 114% | MDA-MB-435 melanoma 21.7% | SW-620 colon 30.4% | MCF7 breast 37.7% | HCT-116 colon 22.3% | HCC-2998 colon 62.4% | KM12 colon 51.7%
active: SR leukemia -4.18%

CCCC(=O)NC(c1ccc2c(c1)OCO2)c1cc(Cl)c2cccnc2c1O (stereo unspecified)
active: NCI/ADR-RES ovarian 1.56%
inactive: SR leukemia 10.9% | RPMI-8226 leukemia 17.7% | OVCAR-8 ovarian 10.6% | OVCAR-5 ovarian 54% | OVCAR-4 ovarian 19.3% | SK-OV-3 ovarian 29.8% | IGROV1 ovarian 16.2% | OVCAR-3 ovarian 17.6% | HS 578T breast 44.4% | T-47D breast 23% | BT-549 breast 63.3% | MDA-MB-435 melanoma 37.5% | SW-620 colon 24.7% | MCF7 breast 17.5% | HCT-116 colon 23.1% | HCC-2998 colon 43.1% | KM12 colon 33.9%

Cc1cccc(NC(=O)Cn2cc(CN3CCN(c4ccnc5cc(Cl)ccc45)CC3)nn2)c1
inactive: SR leukemia 78% | RPMI-8226 leukemia 63.7% | OVCAR-8 ovarian 92.7% | OVCAR-5 ovarian 96.8% | OVCAR-4 ovarian 78.1% | SK-OV-3 ovarian 76.6% | IGROV1 ovarian 89.1% | OVCAR-3 ovarian 91.1% | HS 578T breast 85.1% | NCI/ADR-RES ovarian 91.3% | T-47D breast 83.8% | BT-549 breast 86.2% | MDA-MB-435 melanoma 93.4% | SW-620 colon 90.1% | MCF7 breast 88.2% | HCT-116 colon 95.3% | HCC-2998 colon 102% | KM12 colon 81.6%

S=c1ccnc[nH]1
inactive: SR leukemia 131% | RPMI-8226 leukemia 110% | OVCAR-8 ovarian 100% | OVCAR-5 ovarian 101% | OVCAR-4 ovarian 117% | SK-OV-3 ovarian 113% | IGROV1 ovarian 110% | OVCAR-3 ovarian 111% | HS 578T breast 113% | NCI/ADR-RES ovarian 100% | T-47D breast 125% | BT-549 breast 106% | MDA-MB-435 melanoma 113% | SW-620 colon 108% | MCF7 breast 107% | HCT-116 colon 96.8% | HCC-2998 colon 104% | KM12 colon 109%

Brc1ccc(Nc2nc(Nc3cnc4ccccc4c3)c3[nH]cnc3n2)cc1
inactive: SR leukemia 63.9% | RPMI-8226 leukemia 64.2% | OVCAR-8 ovarian 83.9% | OVCAR-5 ovarian 101% | OVCAR-4 ovarian 73.7% | SK-OV-3 ovarian 68.2% | IGROV1 ovarian 74.7% | OVCAR-3 ovarian 60.2% | HS 578T breast 60.9% | NCI/ADR-RES ovarian 92.4% | T-47D breast 52.8% | BT-549 breast 48.6% | MDA-MB-435 melanoma 96.3% | SW-620 colon 91.9% | MCF7 breast 58% | HCT-116 colon 55% | HCC-2998 colon 103% | KM12 colon 88.8%

C#Cc1cccc(Nc2ncnc3cc(NC(=O)CCl)ccc23)c1
active: SR leukemia -37.5% | RPMI-8226 leukemia -43.7% | OVCAR-8 ovarian -11.7% | OVCAR-5 ovarian -91% | OVCAR-4 ovarian -60.1% | SK-OV-3 ovarian -0.177% | IGROV1 ovarian -56.6% | OVCAR-3 ovarian -88.7% | HS 578T breast -2.33% | NCI/ADR-RES ovarian -28.6% | T-47D breast -52.7% | BT-549 breast -76.7% | MDA-MB-435 melanoma -70.8% | SW-620 colon -61.6% | MCF7 breast -50.4% | HCT-116 colon -76.3% | HCC-2998 colon -88.3% | KM12 colon -74.3%

Fc1cccc(CNc2c3ccccc3nc3ccccc23)c1
inactive: SR leukemia 19.1% | RPMI-8226 leukemia 10.1% | OVCAR-8 ovarian 36% | OVCAR-5 ovarian 43.8% | OVCAR-4 ovarian 30.5% | SK-OV-3 ovarian 51.1% | IGROV1 ovarian 25.6% | OVCAR-3 ovarian 67% | HS 578T breast 63.9% | NCI/ADR-RES ovarian 30.1% | T-47D breast 42.7% | BT-549 breast 77.1% | MDA-MB-435 melanoma 48.9% | SW-620 colon 22% | HCT-116 colon 13.4% | HCC-2998 colon 29.9% | KM12 colon 48.6%
active: MCF7 breast 7.9%
